Where “and” joins values, the source holds several entries; their conditions need not be identical. Identical values can stand only once. Results filed as inconclusive are left out. Calls of active or inactive are those of the source. Unless noted, calls come from the whole dose curve.
Columns and labels:
[1] = Cell Viability - BJ (AID 421); conditions: BJ fibroblast viability, qHTS;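 note: potency is the fitted concentration of half-maximal effect; cells exposed to compound for 40 hours at 37 °C before readout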
In short: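 Luminescent ATP signal (CellTiter-Glo, 20 min at room temperature) served as the read-out of viable BJ cells after 40 hours of compound treatment. Responses were scaled between DMSO and 100 uM tamoxifen, and AC50 values were obtained by Hill modeling.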

[2] = Cell Viability - HepG2 (AID 433); conditions: qHTS;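 note: potency is the fitted concentration of half-maximal effect; potency for ATP loss meaning cytotoxicity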
In short: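 HepG2 cells, 1500 per well, treated 40 hr at 37 °C in complete medium; viability from intracellular ATP by CellTiter-Glo luminescence. Normalized to DMSO and 100 uM tamoxifen; AC50 from Hill fit of qHTS concentration-response.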

[3] = Cell Viability - N2a (AID 540; active = well fitted cell-killing curve with a large enough effect;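 note: plate controls were DMSO alone for no effect and tamoxifen control for full effect; nearly all actives have a fitted effect of over 45% in size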); conditions: N2a mouse neuroblastoma cell viability; activity change, negative = cytotoxicity: at 92.2 µM (top of the series)
In short: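 Mouse neuroblastoma N2a cells, 1500/well, exposed to compounds 40 h at 37 °C in complete medium. Viability measured as cellular ATP by CellTiter-Glo luminescence; AC50 from Hill fits of concentration-response.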

[4] = target: Estrogen receptor (Homo sapiens) (UniProt P03372); experiment: qHTS assay for small molecule antagonists of estrogen receptor alpha signaling (AID 588513; active = well fitted curve in the direction sought with a large enough effect in the signal ratio, with a control signal flat, not every such curve was filed as active; the % refers to the signal ratio; note: % is set by controls: 0 for no effect and ±100 for the full control effect); conditions: ER-alpha-UAS-bla HEK293, beta-lactamase ratio, antagonist mode; series mostly up to 76.9 µM
Sequence of Estrogen receptor (Homo sapiens) (P03372 whole entry, looked up): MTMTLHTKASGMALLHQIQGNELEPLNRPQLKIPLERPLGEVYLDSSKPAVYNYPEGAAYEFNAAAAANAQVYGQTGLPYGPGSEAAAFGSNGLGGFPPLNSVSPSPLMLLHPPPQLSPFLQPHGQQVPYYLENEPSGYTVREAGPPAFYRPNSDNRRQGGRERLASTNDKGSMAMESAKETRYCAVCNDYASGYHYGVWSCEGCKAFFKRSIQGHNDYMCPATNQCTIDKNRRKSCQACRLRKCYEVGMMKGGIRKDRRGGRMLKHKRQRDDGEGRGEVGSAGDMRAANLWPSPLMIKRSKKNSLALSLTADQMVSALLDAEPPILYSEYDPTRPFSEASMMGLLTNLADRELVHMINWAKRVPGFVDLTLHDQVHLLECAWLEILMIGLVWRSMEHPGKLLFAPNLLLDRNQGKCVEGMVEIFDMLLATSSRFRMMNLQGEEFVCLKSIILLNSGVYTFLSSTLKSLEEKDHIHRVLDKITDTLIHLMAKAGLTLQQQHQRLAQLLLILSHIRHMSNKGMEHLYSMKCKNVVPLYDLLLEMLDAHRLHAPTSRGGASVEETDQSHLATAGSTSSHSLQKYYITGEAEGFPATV
In short: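 ER-alpha-UAS-bla GripTite HEK 293 cells in 2% charcoal/dextran-treated FBS medium; compounds titrated (1:2, duplicate), then stimulated with 0.5 nM 17-beta-estradiol for 18 h at 37C. CCF4 beta-lactamase fluorescence; Hill-fit IC50 and efficacy.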

[5] = target: Bile acid receptor (Homo sapiens) (UniProt Q96RI1); experiment: qHTS assay for small molecule agonists of farnesoid X receptor signaling (AID 588527); conditions: HEK293T FXR-UAS-bla, beta-lactamase ratio, 16 h; stronger effect = higher value;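 note: 0% = vehicle basal and 100% = reference agonist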
Sequence of Bile acid receptor (Homo sapiens) (Q96RI1 whole entry, looked up): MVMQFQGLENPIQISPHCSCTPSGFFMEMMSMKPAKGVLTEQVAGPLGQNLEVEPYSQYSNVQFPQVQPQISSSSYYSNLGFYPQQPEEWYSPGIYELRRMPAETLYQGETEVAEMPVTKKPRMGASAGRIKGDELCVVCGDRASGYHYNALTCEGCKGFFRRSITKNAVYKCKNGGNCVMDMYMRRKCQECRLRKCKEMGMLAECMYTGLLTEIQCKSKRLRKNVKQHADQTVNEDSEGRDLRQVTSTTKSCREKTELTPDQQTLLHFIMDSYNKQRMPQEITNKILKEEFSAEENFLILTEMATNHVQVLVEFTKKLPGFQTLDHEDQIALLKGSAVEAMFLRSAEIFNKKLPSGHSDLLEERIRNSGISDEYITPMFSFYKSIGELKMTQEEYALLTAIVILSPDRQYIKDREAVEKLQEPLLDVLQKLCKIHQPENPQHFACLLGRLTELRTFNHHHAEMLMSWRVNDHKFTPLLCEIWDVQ
In short: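 FXR-UAS-bla HEK293T, 10% dialyzed FBS; cpds up to 92 uM titration, 16 h 37 C; CCF4 dye 2 h RT; fluorescence. Normalized to chenodeoxycholic acid 100 uM (100%) and DMSO (0%); Hill fit gives EC50, efficacy.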

[6] = target: Glucocorticoid receptor (Homo sapiens) (UniProt P04150); experiment: qHTS assay for small molecule agonists of glucocorticoid receptor signaling (AID 588532; active = well fitted curve in the direction sought with a large enough effect in the signal ratio, with a control signal flat; the % refers to the signal ratio;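 note: 100% = dexamethasone at 0.1 µM and 0% = DMSO only wells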); conditions: HeLa MMTV-bla, beta-lactamase ratio, agonist, 18 h; stronger effect = higher value; percent of dexamethasone control, DMSO zero
Sequence of Glucocorticoid receptor (Homo sapiens) (P04150 whole entry, looked up): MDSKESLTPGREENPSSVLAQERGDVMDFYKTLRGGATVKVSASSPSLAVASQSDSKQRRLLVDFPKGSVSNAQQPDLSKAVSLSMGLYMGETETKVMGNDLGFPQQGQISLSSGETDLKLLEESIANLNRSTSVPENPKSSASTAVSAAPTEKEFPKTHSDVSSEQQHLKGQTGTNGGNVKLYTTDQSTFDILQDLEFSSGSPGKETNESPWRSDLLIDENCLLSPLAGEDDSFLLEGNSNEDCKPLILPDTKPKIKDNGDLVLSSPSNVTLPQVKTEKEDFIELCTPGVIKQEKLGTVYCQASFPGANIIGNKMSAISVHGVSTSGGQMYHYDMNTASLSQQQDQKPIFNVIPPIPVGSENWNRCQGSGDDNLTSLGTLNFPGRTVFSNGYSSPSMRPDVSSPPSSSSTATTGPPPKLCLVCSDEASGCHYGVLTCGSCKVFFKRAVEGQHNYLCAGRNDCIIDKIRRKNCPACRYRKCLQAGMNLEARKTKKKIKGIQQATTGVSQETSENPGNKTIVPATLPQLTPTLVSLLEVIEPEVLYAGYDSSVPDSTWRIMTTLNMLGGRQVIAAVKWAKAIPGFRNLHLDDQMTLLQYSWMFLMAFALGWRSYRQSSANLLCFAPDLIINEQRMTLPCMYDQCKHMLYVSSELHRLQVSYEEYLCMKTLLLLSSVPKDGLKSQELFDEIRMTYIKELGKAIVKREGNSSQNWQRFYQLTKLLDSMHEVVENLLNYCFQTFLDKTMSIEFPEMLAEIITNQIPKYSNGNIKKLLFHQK
In short: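 MMTV-bla HeLa beta-lactamase reporter cells in 1% charcoal/dextran FBS medium, compounds up to 92 uM for 18 h at 37 C, CCF4 readout; normalized to 0.1 uM dexamethasone (100%), EC50 and efficacy from Hill fits.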

[7] = target: Peroxisome proliferator-activated receptor gamma (Homo sapiens) (UniProt P37231); experiment: qHTS assay for small molecule agonists of peroxisome proliferator-activated receptor gamma signaling (AID 588536; active = well fitted curve in the direction sought with a large enough effect in the signal ratio, with a control signal flat, not every such curve was filed as active; the % refers to the signal ratio;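 note: 0% = DMSO basal wells and 100% = rosiglitazone at 2 µM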); conditions: HEK293 PPARg-UAS-bla, beta-lactamase ratio, 16 h, percent of rosiglitazone response, DMSO as zero; series mostly up to 76.7 µM
Sequence of Peroxisome proliferator-activated receptor gamma (Homo sapiens) (P37231 whole entry, looked up): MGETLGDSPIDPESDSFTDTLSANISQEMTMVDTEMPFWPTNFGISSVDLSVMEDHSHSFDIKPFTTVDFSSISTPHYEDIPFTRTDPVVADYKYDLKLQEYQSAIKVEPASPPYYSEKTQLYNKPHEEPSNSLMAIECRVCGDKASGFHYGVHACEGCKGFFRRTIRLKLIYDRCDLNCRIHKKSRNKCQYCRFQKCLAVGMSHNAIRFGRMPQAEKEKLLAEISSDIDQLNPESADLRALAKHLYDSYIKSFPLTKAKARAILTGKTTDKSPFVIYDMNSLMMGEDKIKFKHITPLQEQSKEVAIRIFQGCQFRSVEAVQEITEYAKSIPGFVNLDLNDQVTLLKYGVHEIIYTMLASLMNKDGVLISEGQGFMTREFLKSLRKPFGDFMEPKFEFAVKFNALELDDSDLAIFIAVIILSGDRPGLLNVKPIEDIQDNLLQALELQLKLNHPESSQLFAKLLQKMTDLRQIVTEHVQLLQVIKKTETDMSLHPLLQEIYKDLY
In short: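 PPAR-gamma-UAS-bla HEK293 cells in medium with 1% charcoal/dextran-treated FBS were exposed to compounds for 16 h at 37 C. Beta-lactamase activity was read with CCF4 substrate (405 nm excitation, 460/530 nm emission).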

[8] = target: Thyroid hormone receptor beta (Homo sapiens) (UniProt P10828); experiment: qHTS assay for small molecule agonists of thyroid hormone receptor beta signaling (AID 588545); conditions: TR-UAS-bla GripTite HEK 293, beta-lactamase ratio, agonist mode, 18 h; series mostly up to 76.7 µM;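 note: 0% = DMSO only and 100% = 10 nM T3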
Sequence of Thyroid hormone receptor beta (Homo sapiens) (P10828 whole entry, looked up): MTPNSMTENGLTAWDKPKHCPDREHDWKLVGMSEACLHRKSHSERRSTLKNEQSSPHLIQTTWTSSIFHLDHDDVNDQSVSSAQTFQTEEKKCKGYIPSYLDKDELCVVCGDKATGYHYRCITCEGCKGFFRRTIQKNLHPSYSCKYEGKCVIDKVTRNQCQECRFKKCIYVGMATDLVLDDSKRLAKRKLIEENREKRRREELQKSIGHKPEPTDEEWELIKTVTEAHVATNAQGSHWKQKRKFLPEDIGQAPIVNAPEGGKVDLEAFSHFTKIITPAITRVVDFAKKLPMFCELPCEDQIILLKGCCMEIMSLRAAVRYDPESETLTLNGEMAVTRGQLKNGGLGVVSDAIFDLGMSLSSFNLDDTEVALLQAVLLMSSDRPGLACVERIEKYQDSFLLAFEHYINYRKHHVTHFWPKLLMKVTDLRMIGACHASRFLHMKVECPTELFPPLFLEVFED
In short: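 TR-UAS-bla-GripTite HEK 293 cells in medium with 2% charcoal/dextran FBS, 0.1 mM NEAA and 1 mM sodium pyruvate were treated with titrated compounds for 18 hrs at 37 C. Beta-lactamase reporter was read with CCF4 dye (ex 405, em 460/530 nm); EC50 from Hill fits.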

[9] = target: Thyroid hormone receptor beta (Homo sapiens) (UniProt P10828); experiment: qHTS assay for small molecule antagonists of thyroid hormone receptor beta signaling (AID 588547; active = well fitted inhibition curve with a large enough effect in the signal ratio, with a control signal flat, not every such curve was filed as active; the % refers to the signal ratio;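 note: cells stimulated with 0.4 nM T3 agonist during compound exposure; % is set by controls: 0 for no effect and ±100 for the full control effect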); conditions: TR-UAS-bla HEK293, beta-lactamase ratio, antagonist mode, 18 h
In short: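 TR-UAS-bla GripTite HEK293 cells in 2% charcoal/dextran FBS medium; compounds 0.59 nM to 92 uM with T3 at 0.4nM final, 18 h at 37 C. Beta-lactamase read by CCF4 fluorescence (460/530 nm); Hill fits gave IC50 and efficacy.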

[10] = qHTS assay for small molecule agonists of the antioxidant response element (ARE) signaling pathway (AID 651741; active = well fitted activation curve with a large enough effect in the signal ratio; the % refers to the signal ratio; note: % of control where 0% means no effect); conditions: HepG2 ARE-bla reporter, beta-lactamase FRET ratio, 16 h; series mostly up to 96 µM
In short: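 CellSensor ARE-bla HepG2 cells (2,000/well) carrying ARE-driven beta-lactamase, exposed 16 h at 37 C. LiveBLAzer B/G FRET substrate added for 2 h at room temperature; fluorescence intensity read.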

[11] = qHTS assay for small molecule activators of the p53 signaling pathway (AID 651743; active = well fitted activation curve with a large enough effect in the signal ratio, not every such curve was filed as active; the % refers to the signal ratio; note: potency is the fitted concentration of half-maximal effect; for activation: % of control where 0% means no effect); conditions: HCT-116 p53RE-bla, beta-lactamase FRET ratio, 16 h; activation: stronger effect = higher value
In short: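 p53RE-bla HCT-116 cells carrying a beta-lactamase reporter under p53 response elements were exposed to compounds for 16 hours at 37 C. Reporter activity read as fluorescence after 2 hours at room temperature with LiveBLAzer B/G FRET substrate.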

[12] = qHTS assay for small molecule disruptors of the mitochondrial membrane potential - 1 hr assay (AID 651754); conditions: series mostly up to 92.2 µM; note: % is set by controls: 0 for no effect and ±100 for the full control effect; nearly all actives have a fitted effect of over 35% in size
In short: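 HepG2 cells, attached overnight, were exposed to compound for 1 hr at 37C, then stained 30 min with a potentiometric dye. Ratio of red aggregate (590nm) to green monomer (535nm) fluorescence reports membrane potential; collapse shifts signal toward green.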

[13] = Cell Viability - MRC5 (AID 434); conditions: MRC5 lung fibroblast viability, qHTS;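 note: potency is the fitted concentration of half-maximal effect; potency reflects cytotoxicity seen as loss of intracellular ATP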
In short: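 MRC5 normal human lung fibroblasts, 1500 cells/well, exposed to compound for 40 hr at 37 C. Cellular ATP was read by CellTiter-Glo luminescence; data normalized to DMSO and 100 uM tamoxifen, with AC50 from Hill fits.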

[14] = target: Peroxisome proliferator-activated receptor delta (Homo sapiens) (UniProt Q03181); experiment: qHTS assay for small molecule agonists of peroxisome proliferator-activated receptor delta signaling (AID 588534); conditions: HEK293T PPARdelta-UAS-bla, beta-lactamase ratio, 18 h; series mostly up to 76.7 µM;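 note: 0% = DMSO basal wells and 100% = positive control agonist at 10 µM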
Sequence of Peroxisome proliferator-activated receptor delta (Homo sapiens) (Q03181 whole entry, looked up): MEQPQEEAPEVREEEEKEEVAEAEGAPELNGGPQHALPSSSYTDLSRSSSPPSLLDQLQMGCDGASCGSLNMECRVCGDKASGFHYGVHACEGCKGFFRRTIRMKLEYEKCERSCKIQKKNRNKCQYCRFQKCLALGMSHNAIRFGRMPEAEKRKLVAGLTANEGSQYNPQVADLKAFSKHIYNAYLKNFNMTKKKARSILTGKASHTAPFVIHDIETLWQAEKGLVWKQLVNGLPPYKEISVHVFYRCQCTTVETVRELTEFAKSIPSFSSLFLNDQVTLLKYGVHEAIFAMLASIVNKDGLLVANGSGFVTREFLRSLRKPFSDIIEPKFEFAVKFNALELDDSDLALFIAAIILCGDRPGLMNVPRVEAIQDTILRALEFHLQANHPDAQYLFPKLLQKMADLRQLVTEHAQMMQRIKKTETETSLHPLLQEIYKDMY
In short: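 Cells carrying a PPAR-delta beta-lactamase reporter were treated with compounds for 18 h at 37 °C in agonist mode. CCF4 fluorescence was read after 2 h; EC50 and efficacy from Hill fits.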

[15] = qHTS assay for small molecule antagonists of peroxisome proliferator-activated receptor delta signaling (AID 588535; active = well fitted inhibition curve with a large enough effect in the signal ratio, with a control signal flat, not every such curve was filed as active; the % refers to the signal ratio;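 for max response: cells co-treated with a PPAR-delta agonist as stimulator during compound exposure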); conditions: HEK293T PPARd-UAS-bla, beta-lactamase FRET ratio, 18 h; 460 nm channel
In short: (§1)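 Antagonist-mode beta-lactamase reporter (GeneBLAzer PPAR-delta-UAS-bla) in HEK293T cells, 2% charcoal/dextran FBS, 4000 cells/well. Compound titrations, 18 h at 37 C; CCF4 ratio read, IC50 and efficacy from Hill fits.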

[16] = target: Peroxisome proliferator-activated receptor delta (Homo sapiens) (UniProt Q03181); experiment: as above; conditions: HEK293T PPARd-UAS-bla, beta-lactamase FRET ratio, 18 h; series mostly up to 76.7 µM
In short: as §1

[17] = MultiTox-Fluor Cytotoxicity Assay - LYMP1-001 - Live Cells (AID 947; active = well fitted cell-killing curve with a large enough effect;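 note: 0% = DMSO only and full inhibition = tetraoctylammonium bromide control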); conditions: LYMP1-001 lymphoblastoid cells, live-cell protease fluorescence viability; series mostly up to 92.2 µM
[18] = target: Glucocorticoid receptor (Homo sapiens) (UniProt P04150); experiment: qHTS assay for small molecule antagonists of glucocorticoid receptor signaling (AID 588533; active = well fitted inhibition curve with a large enough effect in the signal ratio, with a control signal flat, not every such curve was filed as active; the % refers to the signal ratio; note: % is set by controls: 0 for no effect and ±100 for the full control effect); conditions: HeLa MMTV-bla, GRE beta-lactamase ratio, antagonist mode, 18 h; series mostly up to 76.8 µM
In short: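 Antagonist-mode qHTS: compound titrations added to GRE-bla HeLa cells, then dexamethasone 2 nM final; 18 h, 37 C. CCF4 FRET fluorescence normalized to dexamethasone and DMSO; IC50 from Hill fit.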

[19] = target: Peroxisome proliferator-activated receptor gamma (Homo sapiens) (UniProt P37231); experiment: qHTS assay for small molecule antagonists of peroxisome proliferator-activated receptor gamma signaling (AID 588537; active = well fitted inhibition curve with a large enough effect in the signal ratio, with a control signal flat, not every such curve was filed as active; the % refers to the signal ratio;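 note: reporter cells co-stimulated with 50 nM rosiglitazone agonist during compound treatment; % of control where 0% means no effect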); conditions: HEK293 PPARg-UAS-bla, beta-lactamase ratio, antagonist mode; series mostly up to 76.8 µM
In short: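 PPARγ-UAS-bla HEK293 cells (3000/well) in 1% charcoal/dextran-stripped FBS are treated with compound, then stimulated with 50 nM rosiglitazone for 16 h at 37 °C. Read-out is CCF4 β-lactamase fluorescence after 2 h at RT. IC50 comes from Hill fits normalised to rosiglitazone and DMSO.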

[20] = target: Vitamin D3 receptor (Homo sapiens) (UniProt P11473); experiment: qHTS assay for small molecule antagonists of vitamin D receptor signaling (AID 588541); conditions: HEK293T VDR-UAS-bla, beta-lactamase ratio, antagonist mode; series mostly up to 76.7 µM;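 note: receptor activated by calcitriol during compound treatment; % is set by controls: 0 for no effect and ±100 for the full control effect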
Sequence of Vitamin D3 receptor (Homo sapiens) (P11473 whole entry, looked up): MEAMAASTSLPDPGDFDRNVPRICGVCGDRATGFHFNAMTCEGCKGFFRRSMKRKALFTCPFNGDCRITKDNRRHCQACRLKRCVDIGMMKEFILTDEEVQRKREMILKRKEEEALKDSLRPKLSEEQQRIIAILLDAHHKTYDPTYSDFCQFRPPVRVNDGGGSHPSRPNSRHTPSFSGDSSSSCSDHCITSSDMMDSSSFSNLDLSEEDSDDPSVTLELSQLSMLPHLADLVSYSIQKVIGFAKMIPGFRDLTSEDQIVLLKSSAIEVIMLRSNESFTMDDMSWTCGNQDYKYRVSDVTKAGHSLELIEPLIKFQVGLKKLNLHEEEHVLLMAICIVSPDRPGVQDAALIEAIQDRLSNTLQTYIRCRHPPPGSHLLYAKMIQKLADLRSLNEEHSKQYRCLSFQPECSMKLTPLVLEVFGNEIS
In short: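 VDR-UAS-bla HEK293T cells in 2% charcoal-stripped FBS were stimulated with 1-alpha,25-dihydroxyvitamin D3 (3 nM final) plus compound for 16 h at 37 C. The beta-lactamase CCF4 readout was normalized to 50 nM agonist and DMSO, and Hill fits gave IC50.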

CCCCNC(=O)n1c(NC(=O)OC)nc2ccccc21
active: Potency [11] 14.1 µM
inactive: Potency [1] > 92 µM | Potency [2] > 92 µM | Potency [3] | Potency [4] | activation [5] -3.82% and -0.311% | activation [6] -10.9% | outcome [7] | Potency [8] | activity change % (negative = inhibition) [9] -13.8% and -24% | Potency [10] | Potency [12]

CCCCC#N
inactive: Potency [1] > 92 µM | Potency [13] > 92 µM | Potency [3] | Potency [4] | outcome [14] | outcome [16] | activity change % (negative = inhibition) [9] -12.9% | Potency [10] | activation [11] -7.46%
-3.23%: max response [15]

c1ccc(C2CO2)cc1 (stereo unspecified)
-22%: max response [15]
inactive: Potency [1] > 92 µM | Potency [2] > 92 µM | Potency [3] | outcome [17] | activation [6] 9.49% | outcome [18] | outcome [14] | outcome [16] | outcome [7] | Potency [19] | Potency [10] | activation [11] -1.82% | Potency [12]

COc1ccc(C=O)cc1
2.98%: max response [15]
inactive: Potency [1] > 92 µM | Potency [13] > 92 µM | Potency [3] | outcome [17] | Potency [4] | activation [6] -0.198% | outcome [18] | outcome [16] | outcome [7] | activity change % (negative = inhibition) [9] 19.4% | Potency [10] | activation [11] -1.3%

CC(C)CON=O
inactive: Potency [1] > 92 µM | Potency [2] > 92 µM | outcome [17] | Potency [4] | activation [6] 2.25% | outcome [14] | outcome [16] | outcome [7] | outcome [20] | activation [11] -2.37% | Potency [12]
-5.59%: max response [15]

Cc1coc2c1CCC(C)C2 (stereo unspecified)
-2.44%: max response [15]
inactive: Potency [1] > 92 µM | Potency [2] > 92 µM | Potency [3] | outcome [17] | Potency [4] | activation [6] 1.47% | outcome [14] | outcome [16] | Potency [8] | activity change % (negative = inhibition) [9] 22.1% | activation [11] -2.44% | Potency [12]

ClCC(Br)CBr (stereo unspecified)
inactive: Potency [1] > 92 µM | Potency [13] > 92 µM | Potency [3] | Potency [4] | activation [6] -3.35% | outcome [18] | outcome [7] | activation [11] -3.3%

O=[N+]([O-])CCO
inactive: Potency [1] > 92 µM | Potency [2] > 92 µM | Potency [13] > 92 µM | outcome [17] | Potency [4] | activation [6] -6.62% | outcome [7] | Potency [8] | activity change % (negative = inhibition) [9] 2.47%
